Laboratory results: ChEMBL document CHEMBL4296182, “CO-ADD screening of NIH NCI Diversity Set V”
For part of these data: Potency and affinity values are given separately.

Assays:
Staphylococcus aureus = test: Antibacterial activity against Staphylococcus aureus MRSA ATCC 43300 (CO-ADD:GP_020); MIC in CAMBH media using NBS plates, by Resazurin F(560/590); type: functional; settings: Concentration 20 uM, ASSAY_TEST Inhibition of Bacterial Growth, detection method Resazurin, Fluorescence (ex560/em590), MEDIA CAMHB, plate type 384well, CORNING #3640, time 18 hr
Acinetobacter baumannii = test: Antibacterial activity against Acinetobacter baumannii ATCC 19606 (CO-ADD:GN_034); MIC in CAMBH media using NBS plates, by Resazurin F(560/590); type: functional; settings: Concentration 20 uM, ASSAY_TEST Inhibition of Bacterial Growth, detection method Resazurin, Fluorescence (ex560/em590), MEDIA CAMHB, plate type 384well, CORNING #3640, time 18 hr
Escherichia coli = test: Antibacterial activity against Escherichia coli ATCC 25922 (CO-ADD:GN_001); MIC in CAMBH media using NBS plates, by Resazurin F(560/590); type: functional; settings: Concentration 20 uM, ASSAY_TEST Inhibition of Bacterial Growth, detection method Resazurin, Fluorescence (ex560/em590), MEDIA CAMHB, plate type 384well, CORNING #3640, time 18 hr
Klebsiella pneumoniae = settings: Concentration 20 uM; ASSAY_TEST Inhibition of Bacterial Growth; detection method Absorption (OD600); MEDIA CAMHB; plate type 384well; NBS; CORNING #3640; time 18 hr
Candida albicans = settings: 20 µM
Cryptococcus neoformans = settings: Concentration 20 uM; ASSAY_TEST Inhibition of Fungal Growth; detection method Resazurin; Absorption (OD600-OD570); plate type 384well; NBS; CORNING #3640

Compound	Inhibition (Staphylococcus aureus) [%]	Inhibition (Acinetobacter baumannii) [%]	Inhibition (Escherichia coli) [%]	Inhibition (Klebsiella pneumoniae) [%]	Inhibition (Candida albicans) [%]	Inhibition (Cryptococcus neoformans) [%]
CCN(CC)Cc1cc2[nH]c3c4ccc(Cl)cc4ncc3c2cc1OC	9.09	18.93	-2.05	30.45	-0.29	-5.75
Nc1ccccc1-c1nc2cnccc2[nH]1	12.51	-12.24	9.24	2.75	-2.69	-6.41
COC(=O)C1CC(O)C(O)C(O)C1 (stereo not given)	17.7	-10.09	12.92	15.79	1.86	-4.69
O=C(O)CSc1nc2ccccc2s1	14.28	-9.51	3.19	0.1	13.9	-12.74
CN1CCc2ccccc2C1Cc1ccccc1NC(=O)c1sc2ccccc2c1Cl (stereo not given)	1.84	-6.84	0.33	11.11	2.39	-3.5
O=[N+]([O-])c1ccc2[nH]c3nc4ccccc4nc3c2c1	17.59	16.49	-1.33	-1.62	5.48	44.37
Cn1nc(N)c2ncc(C(Cl)(Cl)Cl)nc21	-7.62	-8.78	5.5	9.07	10.5	-10.84
COc1ccc(C2C3=C(COC3=O)Oc3cc4c(cc32)OCO4)cc1OC (stereo not given)	25.54	-8.11	12.52	17.02	0.53	-1.21
C#Cc1cccc(NC(=O)c2ccc(Cl)cc2Cl)c1	1.84	-16.25	7.38	6.81	7.69	-7.06
CC1=CC2(C)NC(=O)C(C)C12 (stereo not given)	9.76	-10.3	6.64	6.26	-0.72	-9.55
CCOC(=O)CSc1nc2nc(Cl)c(Cl)[nH]c-2n1	22.58	6.84	-0.86	8.77	0.89	3.6
O=C(O)c1ccccc1-n1c2ccccc2c2ccccc21	10.38	6.58	7.31	10.24	4.15	-5.74
CSc1cccc(NC(=O)Nc2nc3c(C)cccc3s2)c1	-3.9	2.69	8.83	7.86	-0.92	-2.59
OCCCCc1nccc2c1[nH]c1ccccc12	-6.35	-7.04	-1.94	-0.62	2.78	-8.33
O=C(O)c1cccc2c1C(=O)c1cccc3snc-2c13	11.24	8.28	-4.32	2.89	21.9	-0.5
CN1C=C/C(=C/[N+](=O)[O-])N(C)C1=O	9.11	-6.18	4.71	0.88	1.05	-5.15
c1ccc(-c2ccc3c(c2)NCCN3)cc1	0.03	-10.39	5.22	8.37	-1.02	1.51
O=C(Nc1ccsn1)c1ccc(Cl)cc1Cl	2.74	-9.67	7.73	13.89	3.31	7.18
Oc1cc(CNC2CCCCC2)c(O)cc1CNC1CCCCC1	1.43	-9.92	2.36	11.38	5.97	-6.29
O=c1c2ccccc2ncn1-c1ccc(Cl)cc1	11.71	-18.47	12.96	4.73	3.91	-12.39
Nc1ccc(/N=N/c2ccccc2Cl)c(N)n1	4.22	-1.2	2.51	18.4	14.2	-16.58
COc1ccc2c(c1)CCN1C2CCN2C(=O)CCC21 (stereo not given)	-11.91	-4.71	-9.16	7.62	3.14	-4.03
COc1ccc(/N=N/c2ccc(N)nc2N)cc1	0.3	-8.88	5.08	7.55	4.94	-6.06
c1ccc2cc(OCCOCCOc3ccc4ccccc4c3)ccc2c1	11.38	0.36	5.4	11.21	5.37	-6.02
CSC(=NS(=O)(=O)c1ccccc1)NNC(=O)c1c(-c2c(Cl)cccc2Cl)noc1C	2.63	2.35	-1.44	10.18	6.77	-2.9

Compound	Inhibition (Staphylococcus aureus) [%]	Inhibition (Acinetobacter baumannii) [%]	Inhibition (Escherichia coli) [%]	Inhibition (Klebsiella pneumoniae) [%]	Inhibition (Candida albicans) [%]	Inhibition (Cryptococcus neoformans) [%]
C#CCSc1nc(-c2ccco2)n[nH]1	6.25	16.42	-3.2	9.41	3.4	-6.15
c1ccc(-c2nnc3oc(-c4cccs4)nn23)cc1	-2.52	-16.04	4.88	16.29	19.4	28.69
O=[N+]([O-])c1cc(-c2cccnc2)[nH]n1	-4.13	-4.27	2.34	30.86	1.12	-1.42
Cc1ccc(C)c(C(=O)CCC(=O)O)c1	9.56	8.73	0.68	19.18	8	-5.46
C1COCCN1.O=C(O)C(C=C(Cl)Cl)N1CCOCC1 (stereo not given)	15.53	-4.57	-1.54	22.22	3.18	-2.22
Nc1cc(O)nc2ncnn12	9.25	-2.47	7.96	6.69	-0.84	-4.53
Cn1c(=O)c2nc(CNc3ccc(C(=O)O)cc3)[nH]c2n(C)c1=O	-13.67	2.67	-18.91	4.5	2.41	17.72
Sc1nc2c[nH]c(S)nc-2n1	21.94	-11.86	14.36	15.98	5.35	-7.36
Nc1nc(SCc2ccccn2)c2ncn(C3OC(CO)C(O)C3O)c2n1 (stereo not given)	6.83	2.95	4.84	10.89	-1.39	-4.63
CSc1nc2nc(C(O)c3ccccc3)nc-2c[nH]1 (stereo not given)	9.64	6.4	-14.24	16.25	8.94	28.87
CCOc1ccc2sc(NS(=O)(=O)c3ccc(N)cc3)nc2c1	-6.39	-10.5	7.14	12.93	4	-12.92
CN(C)c1ccc(C(c2ccc(N(C)C)cc2)c2ccc([N+](=O)[O-])cc2)cc1	15.85	11.72	-1.1	17.42	2.89	-7.55
COc1ccc(OC)c(NC(=O)c2cc3oc4ccccc4c3cc2O)c1	13.76	8.19	5.92	9.42	-3.33	-0.7
CSc1cccc(NC(=O)Nc2ccccc2C(N)=O)c1	1.7	10.06	13.89	12.71	-0.32	-13.91
O=C(O)c1cc(Cl)nnc1O	15.87	-4.6	13.02	-7.82	-1.79	-6.94
Cc1cccc2c1c1ccc3c(c1n2C)C(=O)C=CC3=O	-3.83	-13.4	14.66	10.43	16.9	1.61
O=C(NC1CCCCC1)c1cc2ccccc2cc1O	11.46	7.31	4.75	14.67	0.86	-3.07
Nc1ccc(N/C(S)=N/c2ccccc2)cc1	15.05	4.29	7.29	5.43	1.8	-4.63
Cn1c(C(=O)c2ccncc2)cc2ccccc21	10.4	13.49	0.36	4.66	5.59	-4.68
O=[N+]([O-])C1C(c2ccccc2)C12c1ccccc1-c1ccccc12 (stereo not given)	1.75	-9.94	13.79	-4	-1.91	-10.55
CNc1ccc(/N=N/c2cc[n+]([O-])cc2C)cc1C	-1.07	-11.34	7.82	8.63	-0.41	-28.56
O=C(O)c1nc2nc(Cl)c(Cl)nc2[nH]1	-9.71	8.37	0.88	10.97	3.92	-11.32
c1ccc(-c2cn3ccccc3n2)cc1	26.82	-4.96	13.79	17.46	-0.09	-2.58
Nc1ncnc(N2CCOCC2)n1	-3.61	-4.78	-0.51	0.72	2.01	-5.84
O=C(O)c1ccccc1-c1ccccc1C(=O)Nc1ccc2oc(=O)c3ccccc3c2c1	4.75	-2.77	-0.87	11.43	17.8	-3.99
